Among the data in publication PMC7862700, “An all-to-all approach to the identification of sequence-specific readers for epigenetic DNA modifications on cytosine” are binding signal values, retold here.

What all share (test): DAPPL (digital affinity profiling via proximity ligation, sequencing); 10 mM Tris-HCl pH 7.5, 50 mM NaCl, 1 mM DTT, 4% glycerol, room temperature, 30 min; GST-TFs on glutathione beads, 16-mer random dsDNA library, 0.1% formaldehyde crosslink after washing; high values mean tight binding
Assay [1] deals with T1, FLI1 (Homo sapiens, UniProt Q01543 1-452).
T1 sequence: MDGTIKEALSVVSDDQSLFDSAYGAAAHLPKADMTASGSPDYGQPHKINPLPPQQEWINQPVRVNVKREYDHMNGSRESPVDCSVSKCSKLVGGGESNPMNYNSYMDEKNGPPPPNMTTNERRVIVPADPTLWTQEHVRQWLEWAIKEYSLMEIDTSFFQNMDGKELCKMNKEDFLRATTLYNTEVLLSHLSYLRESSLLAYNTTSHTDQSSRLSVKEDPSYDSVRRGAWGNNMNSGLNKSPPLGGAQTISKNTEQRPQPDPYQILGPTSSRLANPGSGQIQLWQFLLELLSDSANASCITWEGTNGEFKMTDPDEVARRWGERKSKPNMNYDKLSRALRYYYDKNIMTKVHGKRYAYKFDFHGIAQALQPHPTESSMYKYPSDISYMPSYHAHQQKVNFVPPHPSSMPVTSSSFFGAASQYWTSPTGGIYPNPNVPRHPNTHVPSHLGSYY
The note with it: protein: recombinant; tags: N-terminal GST; dsDNA, one strand shown. The gist of the method:
(§1)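 In yeast, human transcription factors were expressed with a GST fusion, then pulled down on glutathione beads and given DNA barcodes. Pooled with a tag-only sample, they were exposed to 200 nmole of a 16-mer random double-stranded DNA library (Tris/NaCl/DTT/glycerol buffer, room temperature, 30 min), washed, crosslinked with 0.1% formaldehyde, proximity-ligated using BsaI/T4 ligase for 1 h at 37 °C, PCR-amplified and read on an Illumina NextSeq500. Each hexamer's frequency of reads for a factor, divided by the matching frequency for the tag-only sample, gives the binding signal.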

Assay [2] addresses T2, ELK1 (Homo sapiens, UniProt P19419 1-428).
T2 sequence: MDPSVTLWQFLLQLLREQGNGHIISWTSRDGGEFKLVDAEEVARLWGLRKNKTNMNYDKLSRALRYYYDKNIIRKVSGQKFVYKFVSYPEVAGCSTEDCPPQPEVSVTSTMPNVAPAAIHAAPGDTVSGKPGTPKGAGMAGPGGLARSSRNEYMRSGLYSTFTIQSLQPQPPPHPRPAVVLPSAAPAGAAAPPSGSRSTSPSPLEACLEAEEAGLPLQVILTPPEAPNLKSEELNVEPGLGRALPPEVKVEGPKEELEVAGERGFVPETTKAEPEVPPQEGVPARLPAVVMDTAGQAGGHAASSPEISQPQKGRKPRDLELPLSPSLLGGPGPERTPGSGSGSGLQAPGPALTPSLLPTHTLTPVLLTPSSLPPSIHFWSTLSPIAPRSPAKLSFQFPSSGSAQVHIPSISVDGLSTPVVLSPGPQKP
The note with it: protein: recombinant; tags: N-terminal GST; dsDNA, one strand shown. The gist of the method: as §1

Assay [3] has as its target T3, GABPA (Homo sapiens, UniProt Q06546 1-454).
T3 sequence: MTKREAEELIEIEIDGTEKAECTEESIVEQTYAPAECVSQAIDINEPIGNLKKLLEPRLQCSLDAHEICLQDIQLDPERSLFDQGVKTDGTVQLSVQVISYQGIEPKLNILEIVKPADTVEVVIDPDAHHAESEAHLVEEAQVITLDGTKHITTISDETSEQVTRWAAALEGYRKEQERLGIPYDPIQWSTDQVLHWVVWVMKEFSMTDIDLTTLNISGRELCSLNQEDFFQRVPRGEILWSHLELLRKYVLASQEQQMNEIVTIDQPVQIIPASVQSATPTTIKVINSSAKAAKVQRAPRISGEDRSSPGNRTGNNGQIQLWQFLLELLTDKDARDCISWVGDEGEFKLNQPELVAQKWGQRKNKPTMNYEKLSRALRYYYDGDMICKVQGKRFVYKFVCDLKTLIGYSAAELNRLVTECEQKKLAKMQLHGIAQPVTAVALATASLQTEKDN
The settings on record: protein: recombinant; tags: N-terminal GST; dsDNA, one strand shown. The method, boiled down: as §1

The target in assay [4] is T4, ERG (Homo sapiens, UniProt P11308 1-479).
T4 sequence: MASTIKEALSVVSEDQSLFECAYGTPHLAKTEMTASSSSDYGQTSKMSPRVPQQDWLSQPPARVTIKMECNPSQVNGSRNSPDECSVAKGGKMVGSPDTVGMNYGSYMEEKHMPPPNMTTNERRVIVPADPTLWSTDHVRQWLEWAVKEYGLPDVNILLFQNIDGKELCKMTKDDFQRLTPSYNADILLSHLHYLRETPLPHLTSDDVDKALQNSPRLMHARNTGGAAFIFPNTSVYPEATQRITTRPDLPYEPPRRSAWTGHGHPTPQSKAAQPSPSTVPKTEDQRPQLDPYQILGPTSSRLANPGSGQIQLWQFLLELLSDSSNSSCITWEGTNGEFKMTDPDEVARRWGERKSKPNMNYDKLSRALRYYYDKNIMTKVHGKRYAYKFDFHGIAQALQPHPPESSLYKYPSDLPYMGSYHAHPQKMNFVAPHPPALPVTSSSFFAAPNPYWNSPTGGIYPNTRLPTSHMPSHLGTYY
The settings on record: protein: recombinant; tags: N-terminal GST; dsDNA, one strand shown. The gist of the method: as §1

Assay [5] concerns the target ELF1 (Homo sapiens, UniProt P32519 1-619). The note with it: protein: recombinant; tags: N-terminal GST; dsDNA, one strand shown. The gist of the method:
as §1

Assay [6] deals with T5, EHF (Homo sapiens, UniProt Q9NZC4 1-300).
T5 sequence: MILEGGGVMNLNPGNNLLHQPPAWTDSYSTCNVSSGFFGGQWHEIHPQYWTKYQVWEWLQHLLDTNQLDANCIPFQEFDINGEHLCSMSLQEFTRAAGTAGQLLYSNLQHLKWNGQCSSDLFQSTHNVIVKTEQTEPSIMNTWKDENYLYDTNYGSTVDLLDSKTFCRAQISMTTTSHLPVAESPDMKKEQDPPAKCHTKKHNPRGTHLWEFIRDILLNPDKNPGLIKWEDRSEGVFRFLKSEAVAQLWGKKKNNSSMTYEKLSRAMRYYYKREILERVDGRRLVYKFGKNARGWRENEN
The settings on record: protein: recombinant; tags: N-terminal GST; dsDNA, one strand shown. The gist of the method:
as §1

The target in assay [7] is SPI1 (Homo sapiens, UniProt P17947 1-270). The note with it: protein: recombinant; tags: N-terminal GST; dsDNA, one strand shown. The method, boiled down: as §1
In assay [8] the target is SPIB (Homo sapiens, UniProt Q01892 1-262). The note with it: protein: recombinant; tags: N-terminal GST; dsDNA, one strand shown. The gist of the method:
as §1

For assay [9], the target named is T6, ELK3 (Homo sapiens, UniProt P41970 1-407).
T6 sequence: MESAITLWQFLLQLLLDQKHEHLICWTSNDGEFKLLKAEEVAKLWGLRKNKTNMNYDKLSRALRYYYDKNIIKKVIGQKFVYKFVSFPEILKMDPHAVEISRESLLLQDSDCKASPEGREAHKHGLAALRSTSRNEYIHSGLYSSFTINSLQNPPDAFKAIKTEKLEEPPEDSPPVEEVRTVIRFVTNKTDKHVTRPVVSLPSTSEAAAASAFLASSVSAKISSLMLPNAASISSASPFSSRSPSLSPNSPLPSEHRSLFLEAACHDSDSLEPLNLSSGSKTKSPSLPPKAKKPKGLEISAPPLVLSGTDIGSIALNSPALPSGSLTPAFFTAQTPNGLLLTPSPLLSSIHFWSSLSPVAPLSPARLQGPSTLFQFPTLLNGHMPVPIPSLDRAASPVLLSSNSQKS
The settings on record: protein: recombinant; tags: N-terminal GST; dsDNA, one strand shown. The gist of the method:
as §1

Assay [10] has as its target T7, FEV (Homo sapiens, UniProt Q99581 1-238).
T7 sequence: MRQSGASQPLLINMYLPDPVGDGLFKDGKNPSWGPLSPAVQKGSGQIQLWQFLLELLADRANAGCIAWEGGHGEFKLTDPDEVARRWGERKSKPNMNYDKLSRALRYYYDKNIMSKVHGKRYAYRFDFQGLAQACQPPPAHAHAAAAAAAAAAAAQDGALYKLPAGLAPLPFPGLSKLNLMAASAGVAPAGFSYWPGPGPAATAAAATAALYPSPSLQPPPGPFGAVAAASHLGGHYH
The note with it: protein: recombinant; tags: N-terminal GST; dsDNA, one strand shown. The method, boiled down:
as §1

For assay [11], the target named is ETV5 (Homo sapiens, UniProt P41161 1-510). The settings on record: protein: recombinant; tags: N-terminal GST; dsDNA, one strand shown. The method, boiled down:
as §1

Assay [12] addresses HSF1 (Homo sapiens, UniProt Q00613 1-529). The note with it: protein: recombinant; tags: N-terminal GST; chain copies: 3; dsDNA, one strand shown. The gist of the method: as §1
Assay [13] addresses T8, SPIC (Homo sapiens, UniProt Q8N5J4 1-248).
T8 sequence: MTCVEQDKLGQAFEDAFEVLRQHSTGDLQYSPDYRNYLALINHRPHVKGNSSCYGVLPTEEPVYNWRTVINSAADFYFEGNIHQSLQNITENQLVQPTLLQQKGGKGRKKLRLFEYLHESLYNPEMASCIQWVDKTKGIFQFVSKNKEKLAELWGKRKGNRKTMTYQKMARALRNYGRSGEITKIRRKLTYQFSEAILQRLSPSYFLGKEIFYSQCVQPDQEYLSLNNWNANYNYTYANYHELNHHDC
The settings on record: protein: recombinant; tags: N-terminal GST; dsDNA, one strand shown. The gist of the method: as §1

Assay [14] deals with ELF4 (Homo sapiens, UniProt Q99607 1-663). The note with it: protein: recombinant; tags: N-terminal GST; dsDNA, one strand shown. The method, boiled down: as §1
Chain of ELF4 (Q99607 whole entry): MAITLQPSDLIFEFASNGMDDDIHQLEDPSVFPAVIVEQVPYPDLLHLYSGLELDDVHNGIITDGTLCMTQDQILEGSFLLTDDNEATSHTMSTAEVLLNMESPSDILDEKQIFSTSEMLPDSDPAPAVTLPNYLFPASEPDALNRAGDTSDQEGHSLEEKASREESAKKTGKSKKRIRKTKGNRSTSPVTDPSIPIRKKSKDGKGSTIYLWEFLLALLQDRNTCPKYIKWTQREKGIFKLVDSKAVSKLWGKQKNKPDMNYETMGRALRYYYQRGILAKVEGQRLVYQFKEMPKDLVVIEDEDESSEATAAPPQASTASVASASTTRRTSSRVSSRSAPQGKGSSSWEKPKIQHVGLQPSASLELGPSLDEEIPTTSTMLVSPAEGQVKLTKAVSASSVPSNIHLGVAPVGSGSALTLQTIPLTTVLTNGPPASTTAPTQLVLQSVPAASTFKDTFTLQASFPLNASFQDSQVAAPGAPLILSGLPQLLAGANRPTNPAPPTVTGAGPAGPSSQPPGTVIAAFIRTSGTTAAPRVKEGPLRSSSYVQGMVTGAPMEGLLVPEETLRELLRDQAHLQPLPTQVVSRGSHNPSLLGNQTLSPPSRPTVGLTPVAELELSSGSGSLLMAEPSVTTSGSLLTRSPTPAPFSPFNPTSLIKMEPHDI
For assay [15], the target named is T9, ELK4 (Homo sapiens, UniProt P28324-2 1-405).
T9 sequence: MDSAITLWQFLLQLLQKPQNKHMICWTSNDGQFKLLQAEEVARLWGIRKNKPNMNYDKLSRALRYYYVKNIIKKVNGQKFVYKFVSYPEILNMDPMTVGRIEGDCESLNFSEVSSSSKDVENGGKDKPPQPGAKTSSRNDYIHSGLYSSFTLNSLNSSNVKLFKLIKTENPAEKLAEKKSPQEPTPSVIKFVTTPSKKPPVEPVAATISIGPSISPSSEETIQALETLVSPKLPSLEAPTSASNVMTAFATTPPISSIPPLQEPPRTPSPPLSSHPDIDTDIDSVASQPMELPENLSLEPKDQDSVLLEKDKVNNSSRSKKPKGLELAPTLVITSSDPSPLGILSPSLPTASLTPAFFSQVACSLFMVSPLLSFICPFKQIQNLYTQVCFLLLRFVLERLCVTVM
The note with it: protein: recombinant; tags: N-terminal GST; dsDNA, one strand shown. The method, boiled down:
as §1

For assay [16], the target named is T10, ETV2 (Homo sapiens, UniProt O00321 1-342).
T10 sequence: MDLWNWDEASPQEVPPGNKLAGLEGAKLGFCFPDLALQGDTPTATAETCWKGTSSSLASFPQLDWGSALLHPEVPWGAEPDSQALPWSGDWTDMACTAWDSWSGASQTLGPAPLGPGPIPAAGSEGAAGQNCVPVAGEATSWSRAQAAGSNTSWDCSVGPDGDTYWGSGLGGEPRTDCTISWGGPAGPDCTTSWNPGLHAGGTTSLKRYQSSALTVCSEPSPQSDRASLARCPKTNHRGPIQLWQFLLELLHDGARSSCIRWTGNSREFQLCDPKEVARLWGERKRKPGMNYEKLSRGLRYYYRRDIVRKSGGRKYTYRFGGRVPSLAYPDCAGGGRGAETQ
The note with it: protein: recombinant; tags: N-terminal GST; dsDNA, one strand shown. The method, boiled down: as §1

The target in assay [17] is T11, ELF3 (Homo sapiens, UniProt P78545 1-371).
T11 sequence: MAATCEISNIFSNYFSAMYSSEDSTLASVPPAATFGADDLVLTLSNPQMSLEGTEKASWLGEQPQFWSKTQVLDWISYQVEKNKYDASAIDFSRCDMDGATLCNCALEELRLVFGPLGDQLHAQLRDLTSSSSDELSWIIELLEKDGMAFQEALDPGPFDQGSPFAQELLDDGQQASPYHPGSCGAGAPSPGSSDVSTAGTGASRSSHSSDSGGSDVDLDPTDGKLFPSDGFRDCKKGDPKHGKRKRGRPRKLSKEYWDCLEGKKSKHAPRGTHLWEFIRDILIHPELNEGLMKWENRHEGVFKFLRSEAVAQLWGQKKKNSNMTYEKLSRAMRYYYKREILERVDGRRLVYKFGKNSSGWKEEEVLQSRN
The settings on record: protein: recombinant; tags: N-terminal GST; dsDNA, one strand shown. The method, boiled down:
as §1

Assay [18] has as its target CRX (Homo sapiens, UniProt O43186 1-299). The settings on record: protein: recombinant; tags: N-terminal GST; dsDNA, one strand shown. The gist of the method:
as §1

Assay [19] deals with ETV1 (Homo sapiens, UniProt P50549 1-477). The note with it: protein: recombinant; tags: N-terminal GST; dsDNA, one strand shown. The gist of the method: as §1
Chain of ETV1 (P50549 whole entry): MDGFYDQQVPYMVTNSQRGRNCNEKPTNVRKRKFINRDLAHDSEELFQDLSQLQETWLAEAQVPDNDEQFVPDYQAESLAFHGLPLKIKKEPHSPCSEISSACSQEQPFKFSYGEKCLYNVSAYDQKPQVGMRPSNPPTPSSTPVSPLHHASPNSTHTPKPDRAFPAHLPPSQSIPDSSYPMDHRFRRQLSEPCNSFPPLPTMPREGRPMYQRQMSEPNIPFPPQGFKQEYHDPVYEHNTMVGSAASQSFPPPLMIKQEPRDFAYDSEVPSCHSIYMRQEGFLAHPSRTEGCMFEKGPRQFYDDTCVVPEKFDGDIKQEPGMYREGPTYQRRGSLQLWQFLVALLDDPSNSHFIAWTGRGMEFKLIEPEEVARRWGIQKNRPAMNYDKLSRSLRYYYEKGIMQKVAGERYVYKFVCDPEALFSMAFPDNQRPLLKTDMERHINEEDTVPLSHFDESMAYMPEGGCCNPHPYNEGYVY

Chain of CRX (O43186 whole entry): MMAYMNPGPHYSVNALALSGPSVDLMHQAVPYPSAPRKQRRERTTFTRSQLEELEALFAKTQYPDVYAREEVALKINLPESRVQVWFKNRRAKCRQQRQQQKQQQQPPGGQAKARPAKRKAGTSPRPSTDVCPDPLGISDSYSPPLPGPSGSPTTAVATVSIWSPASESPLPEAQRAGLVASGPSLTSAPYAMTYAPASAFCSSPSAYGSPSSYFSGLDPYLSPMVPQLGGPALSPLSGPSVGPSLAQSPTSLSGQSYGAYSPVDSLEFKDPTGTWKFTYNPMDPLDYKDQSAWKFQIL
Chain of ELF1 (P32519 whole entry): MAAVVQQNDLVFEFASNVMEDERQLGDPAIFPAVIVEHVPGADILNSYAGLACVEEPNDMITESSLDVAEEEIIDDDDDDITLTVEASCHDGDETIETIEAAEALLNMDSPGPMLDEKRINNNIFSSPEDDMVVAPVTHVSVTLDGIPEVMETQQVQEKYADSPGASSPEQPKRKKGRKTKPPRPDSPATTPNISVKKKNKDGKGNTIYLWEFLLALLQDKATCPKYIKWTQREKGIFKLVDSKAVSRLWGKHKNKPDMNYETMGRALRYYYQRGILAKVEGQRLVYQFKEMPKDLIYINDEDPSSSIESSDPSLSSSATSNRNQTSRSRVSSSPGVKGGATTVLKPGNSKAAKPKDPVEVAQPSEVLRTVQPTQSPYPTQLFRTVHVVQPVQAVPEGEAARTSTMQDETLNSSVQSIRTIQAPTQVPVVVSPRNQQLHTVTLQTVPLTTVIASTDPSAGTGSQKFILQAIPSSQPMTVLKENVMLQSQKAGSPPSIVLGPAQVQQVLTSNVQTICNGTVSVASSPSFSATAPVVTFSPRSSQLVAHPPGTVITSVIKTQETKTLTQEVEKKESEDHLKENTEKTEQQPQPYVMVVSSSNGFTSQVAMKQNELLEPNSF
Chain of SPIB (Q01892 whole entry): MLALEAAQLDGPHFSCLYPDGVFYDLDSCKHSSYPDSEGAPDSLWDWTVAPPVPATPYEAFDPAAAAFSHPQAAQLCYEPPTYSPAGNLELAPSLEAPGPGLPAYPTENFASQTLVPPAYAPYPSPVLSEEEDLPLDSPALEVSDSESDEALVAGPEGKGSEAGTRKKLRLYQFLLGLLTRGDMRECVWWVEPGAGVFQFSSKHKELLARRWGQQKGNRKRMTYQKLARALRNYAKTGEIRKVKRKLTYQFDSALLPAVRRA
Chain of HSF1 (Q00613 whole entry): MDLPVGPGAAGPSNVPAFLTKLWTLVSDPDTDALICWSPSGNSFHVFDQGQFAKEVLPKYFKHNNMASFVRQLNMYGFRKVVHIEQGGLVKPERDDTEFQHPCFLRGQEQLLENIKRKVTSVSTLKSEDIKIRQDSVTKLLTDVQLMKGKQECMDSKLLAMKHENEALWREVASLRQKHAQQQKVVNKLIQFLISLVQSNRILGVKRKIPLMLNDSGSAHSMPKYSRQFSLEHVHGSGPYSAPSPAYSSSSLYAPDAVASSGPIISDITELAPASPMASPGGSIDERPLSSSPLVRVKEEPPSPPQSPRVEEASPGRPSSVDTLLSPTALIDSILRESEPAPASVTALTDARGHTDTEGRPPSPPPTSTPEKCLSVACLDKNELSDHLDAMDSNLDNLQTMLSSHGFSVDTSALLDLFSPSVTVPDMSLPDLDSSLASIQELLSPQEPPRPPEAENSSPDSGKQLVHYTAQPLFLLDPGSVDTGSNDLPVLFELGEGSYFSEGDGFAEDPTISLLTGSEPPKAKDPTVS
Chain of ETV5 (P41161 whole entry): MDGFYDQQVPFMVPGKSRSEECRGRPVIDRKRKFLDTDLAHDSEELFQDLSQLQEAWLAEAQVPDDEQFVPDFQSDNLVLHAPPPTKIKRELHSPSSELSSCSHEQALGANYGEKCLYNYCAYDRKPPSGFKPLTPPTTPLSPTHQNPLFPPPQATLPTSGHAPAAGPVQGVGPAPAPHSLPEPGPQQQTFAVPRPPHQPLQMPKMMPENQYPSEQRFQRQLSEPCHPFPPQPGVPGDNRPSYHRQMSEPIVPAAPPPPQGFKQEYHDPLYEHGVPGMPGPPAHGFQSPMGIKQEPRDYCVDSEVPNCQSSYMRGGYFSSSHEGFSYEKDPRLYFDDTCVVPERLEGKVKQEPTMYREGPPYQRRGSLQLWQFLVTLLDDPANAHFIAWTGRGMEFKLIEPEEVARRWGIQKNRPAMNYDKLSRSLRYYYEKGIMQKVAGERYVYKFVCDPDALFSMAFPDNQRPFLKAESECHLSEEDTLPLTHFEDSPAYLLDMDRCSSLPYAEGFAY

For the sequence ATGATC, the binding signal was 1.2 fold enrichment (6-mer frequency, TF over GST control) in [1]; 1.17 fold enrichment (6-mer frequency, TF over GST control) in [2]; 1.3 fold enrichment (6-mer frequency, TF over GST control) in assay [3]; 1.1 fold enrichment (6-mer frequency, TF over GST control) in assay [4]; 1.22 fold enrichment (6-mer frequency, TF over GST control) in assay [5]; 1.28 fold enrichment (6-mer frequency, TF over GST control) in assay [6]. Moreover, the binding signal in assay [7] is 1.15 fold enrichment (6-mer frequency, TF over GST control); in assay [8] it was 1.18 fold enrichment (6-mer frequency, TF over GST control); in assay [9] it was 1.31 fold enrichment (6-mer frequency, TF over GST control); in assay [10], 1.14 fold enrichment (6-mer frequency, TF over GST control); in assay [11], 1.24 fold enrichment (6-mer frequency, TF over GST control); in assay [12], 1.59 fold enrichment (6-mer frequency, TF over GST control). Further, the binding signal in assay [13] was 1.38 fold enrichment (6-mer frequency, TF over GST control); in [14], 1.21 fold enrichment (6-mer frequency, TF over GST control); in assay [15] it was 1.16 fold enrichment (6-mer frequency, TF over GST control); in [16] it was 1.15 fold enrichment (6-mer frequency, TF over GST control); in assay [17], 1.19 fold enrichment (6-mer frequency, TF over GST control); in [18], 1.74 fold enrichment (6-mer frequency, TF over GST control). Further, the binding signal in [19] is 1.1 fold enrichment (6-mer frequency, TF over GST control).
